The full data set covers some 6,500 targets. This sample favours those with a hit. About 2% of all pairs of compound and target were hits.
What follows are targets tested with COC(=O)C#Cc1ccccc1 [methyl 3-phenylpropiolate] (assay: log2 ratio of iodoacetamide-alkyne labeling of the cysteine site, DMSO over compound (competition); higher = stronger covalent engagement of the cysteine by the compound, active = 1 or more). Conditions: 500 µM; treatment time 1 h; system: HEK293T cell lysate.
Outline: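 Reporter intensities give each cysteine's log2 competition ratio as the mean of control channels over the mean of compound channels. The samples were HEK293T lysate (2 mg/mL) given vehicle or electrophile (500 µM, 1 h, ambient temperature), then iodoacetamide alkyne (1 h), followed by click coupling to sCIP-TMT reagents, pooling, trypsin digestion overnight at 37 °C, streptavidin enrichment, acid elution, Orbitrap Eclipse LC-MS/MS with FAIMS and FragPipe quantification. Duplicate channels and three replicates were run, and cysteines quantified in only one replicate were discarded.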

log2 ratio of iodoacetamide-alkyne labeling, inactive:
HDAC2 C417 (UniProt Q92769) 0.126, ADO C258 (UniProt Q96SZ5) 0.15, ZGPAT C377 (UniProt Q8N5A5) 0.342, UniProt Q7RTV0_C11 -0.0735, PDLIM5 C449 (UniProt Q96HC4) 0.0755, USP9X C1061 (UniProt Q93008) 0.0678, TBC1D15 C686 (UniProt Q8TC07) 0.635, MYBBP1A C942 (UniProt Q9BQG0) 0.523, RANBP9 C610 (UniProt Q96S59) 0.53, IRF2BP2 C40 (UniProt Q7Z5L9) 0.276, UniProt Q9BPX6_C83 0.582, ARID2 C1512 (UniProt Q68CP9) 0.438, NIPBL C1876 (UniProt Q6KC79) 0.17, RDH13 C30 (UniProt Q8NBN7) 0.116, PDLIM5 C446 (UniProt Q96HC4) 0.0755, MYBBP1A C968 (UniProt Q9BQG0) 0.274, UniProt Q96GD4_C234 0.62, HNRNPAB C98 (UniProt Q99729) -0.0694, UniProt Q8NFC6_C2164 0.286, GSTCD C335 (UniProt Q8NEC7) 0.19, KIAA2013 C185 (UniProt Q8IYS2) 0.14, APIP C97 (UniProt Q96GX9) 0.129, NCAPG C202 (UniProt Q9BPX3) 0.0426, UBR1 C1603 (UniProt Q8IWV7) 0.433, HIST2H3A C111 (UniProt Q71DI3) 0.0441, UniProt Q8NFC6_C686 0.47, GBF1 C1766 (UniProt Q92538) 0.302, FAF2 C194 (UniProt Q96CS3) 0.689, UniProt Q7Z5K2_C94 0.262

log2 ratio of iodoacetamide-alkyne labeling, active:
PHIP C954 (UniProt Q8WWQ0) 1.46, MASTL C285 (UniProt Q96GX5) 1.02, FAM122B C155 (UniProt Q7Z309) 1.05, NAT14 C108 (UniProt Q8WUY8) 1.05, LUZP1 C969 (UniProt Q86V48) 1.01, UniProt Q969V6_C326 1.42
